# Source: PubChem
# Efflux pump inh: blocks antifungal efflux pumps in multiplex yeast assay | S. cerevisiae Candida pump triplex, Nile Red efflux | AID 485275 | inhibition, % at 10 µM | 0.44% of 330,000 active;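 active means plate passing quality check with inhibition over a set limit, or well fluorescence over plate mean plus 4 SD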;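 further: Nile Red retained in pooled yeast measured as flow cytometry median fluorescence; 0% = buffer negative control and 100% = Enniatin B positive control; higher means more Nile Red kept so more efflux inhibition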
# MLLE-PAM2 inh: inhibitors of microRNA-mediated deadenylation, human PABP1 MLLE binding. P11940. GST-MLLE / FITC-PAM2 fluorescence polarization. inhibition, % at 20 µM. 0.36% of 360,000 active; in the data active means inhibition above about 35%, passing the limit was not always enough;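 further: plate controls were DMSO wells with GST-MLLE for no effect and wells lacking GST-MLLE protein for full effect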
# SUMO HTRF inh: blocks human SUMOylation mediated by UBC9 | P63279 | HTRF SUMOylation assay, SAE1/SAE2 + UBC9, in vitro | inhibition, % at 35 µM | 0.36% of 290,000 active | AID 2006; in the data active means inhibition above about 50%, passing the limit was not always enough; inconclusive means no clear call, values can overlap the other calls
# Target sequence (P63279 whole entry, looked up): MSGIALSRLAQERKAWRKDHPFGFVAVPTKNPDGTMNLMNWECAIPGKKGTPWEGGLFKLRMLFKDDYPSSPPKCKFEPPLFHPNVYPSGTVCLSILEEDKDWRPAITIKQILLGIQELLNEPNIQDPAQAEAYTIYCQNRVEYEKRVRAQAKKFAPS
# PABP polyA inh: blocks human PABP binding to poly(A) RNA | P11940 | fluorescence polarization | inhibition, % at 35 µM | 1% of 290,000 active;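 further: calls also rest on retests at 20 µM and on dose response follow-up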
# eIF4H FP inh: inhibitors of RNA binding by human eIF4H; Q15056; eIF4H fluorescence polarization binding assay; inhibition, % at 35 µM; 0.94% of 290,000 active; AID 2012;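 further: calls also rest on retests at 20 µM and on dose response follow-up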
# ALR H2O2 inh: human ALR oxidase inhibition via reduced H2O2. AID 485317. P55789. 3.8% of 290,000 active. purified ALR, DTT oxidation, H2O2 HRP-luminol luminescence. inhibition, % (concentration not given with the values);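 active means mean replicate inhibition above about 79%, with every replicate also reaching it, limit read from the data; inconclusive means only one of the two criteria met; inactive means mean below limit and not every replicate reaching it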
# Target sequence (P55789 whole entry, looked up): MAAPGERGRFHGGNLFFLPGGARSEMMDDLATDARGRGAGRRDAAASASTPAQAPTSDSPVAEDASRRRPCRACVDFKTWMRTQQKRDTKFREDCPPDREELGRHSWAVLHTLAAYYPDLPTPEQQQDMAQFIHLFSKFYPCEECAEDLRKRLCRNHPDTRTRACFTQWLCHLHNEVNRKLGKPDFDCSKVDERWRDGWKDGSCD
# Yeast cmpd fluor: flagged as fluorescent in efflux inhibitor counter-screen; 4% of 1,700 active; shares compounds with Efflux pump inh; AID 588517; fluorescence ratio to DMSO, % at 10 µM; S. cerevisiae AD/pABC3, compound fluorescence, flow cytometry;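 active means fluorescence ratio to DMSO above its plate's cutoff, the plate mean ratio plus 5 SD, cut at about 210% in these data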;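 further: unstained yeast with no Nile Red so the signal is compound autofluorescence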
# Mdr1 pump inh: blocks the Candida albicans Mdr1 efflux pump in yeast | inhibition, % at 10 µM | 1% of 1,700 active | S. cerevisiae AD/CaMDR1, Nile Red efflux, flow cytometry | shares compounds with Efflux pump inh | AID 588518; in the data active means inhibition above about 26%;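 further: 0% = DMSO vehicle and 100% = reference inhibitor; higher means more Nile Red retained so more efflux inhibition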
# CaCdr2 efflux inh: blocks the Candida albicans Cdr2 efflux pump in yeast. S. cerevisiae AD/CaCDR2, Nile Red retention, flow cytometry. AID 588520. shares compounds with Efflux pump inh. Nile Red retention ratio vs DMSO, % at 10 µM. 4% of 1,700 active; in the data active means Nile Red retention ratio vs DMSO above about 190%;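 further: higher ratio means more blocking of Cdr2 efflux of the dye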
# Cdr1 pump inh: Candida Cdr1 efflux pump inhibition | S. cerevisiae AD/CaCDR1, Nile Red efflux, flow cytometry | shares compounds with Efflux pump inh | inhibition, % at 10 µM | AID 588522 | 1% of 1,700 active;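 active means inhibition above the screen-wide mean plus twice its standard deviation, cut at about 32% in these data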
# * hit, by the source's call; i = inactive; ? = inconclusive; / = no result given; ! = not confirmed by another sample. Shown are actives, neighbours in structure and some others; about 4.7% of the full set was active somewhere. Unless noted, how the calls were made is not given here.
SMILES,Efflux pump inh,MLLE-PAM2 inh,SUMO HTRF inh,PABP polyA inh,eIF4H FP inh,ALR H2O2 inh,Yeast cmpd fluor,Mdr1 pump inh,CaCdr2 efflux inh,Cdr1 pump inh
CSCCC(NC(=O)c1ccccc1Cl)C(=O)N(C)Cc1cccs1 (stereo not given),5.5*,13.7,-15.3,8.8,5.9,-3.8,101.1,0.0,106.3,0.1
O=c1c(Cc2ccc(Cl)cc2)c(O)ccn1Cc1cccs1,0.0,5.5,-4.2,-2.8,0.1,-20.4,/,/,/,/
CCC1OC2(C)OC(=N)C1(C#N)C(C#N)(C#N)C2c1ccccc1 (stereo not given),-0.3,23.1,9.9,-9.3,?,-19.6,/,/,/,/
Cc1ccc(S(=O)(=O)Nc2cc(C)c(O)c(Sc3n[nH]c(C)n3)c2)cc1,-0.2,42.1*,-15.0,2.4,12.5,50.7,99.0,-0.6,109.4,-0.1
CCC1C(=O)N=C(SCC(=O)NC2CCCCC2)NC1=O (stereo not given),-0.1,16.1,17.5,-1.5,-9.0,57.0,/,/,/,/
CC(CC(=O)O)CC(=O)Nc1ccc(Br)cc1 (stereo not given),0.1,21.0,0.2,-1.6,9.2,5.9,/,/,/,/
Cc1ccc(S(=O)(=O)c2ccc(Cl)cc2)cc1S(=O)(=O)N(C)CC(=O)O,15.2*,-13.2,?,15.2,0.4,-4.9,101.1,-0.2,98.1,0.0
O=C(c1cc(-c2ccc3c(c2)OCO3)on1)N1CCN(c2ccc(F)cc2)CC1,0.0,16.7,11.9,0.7,4.1,/,/,/,/,/
Cc1cccc(-c2nc(S(=O)(=O)c3ccc(F)cc3)c(NCCCN3CCOCC3)o2)c1,7.4*,1.2,-9.4,11.5,-2.0,6.3,93.7,-0.2,90.9,-0.1
CCC(=O)OCCNc1cc(Sc2nc3ccccc3[nH]2)c2nonc2c1[N+](=O)[O-],-0.8,29.2,36.1,3.2,11.3,/,/,/,/,/
O=C(c1cccc(S(=O)(=O)N2CCCC2)c1)N1CCN(Cc2ccccc2)CC1,0.2,7.5,/,/,/,-0.2,/,/,/,/
Cc1ccc(CNC(=O)CCC2CCCN(Cc3c(C)nn(C(C)C)c3C)C2)o1 (stereo not given),0.2,-2.6,11.3,7.5,5.9,0.7,/,/,/,/
O=C1C(Cc2cccc([N+](=O)[O-])c2)SC(=Nc2ccccc2)N1c1ccccc1 (stereo not given),13.5*,1.9,-3.7,-1.5,-7.2,-37.1,119.6,0.6,110.2,0.0
NC1=NC[C@H](Cc2ccccc2)N1CCCCC1CCCCC1,1.1*,4.8,14.0,-5.2,1.5,-54.9,116.4,0.1,120.8,0.1
O=C(Cc1cc(=O)[nH][nH]1)N/N=C/c1cccc(Cl)c1Cl,18.9*!,0.5,42.8,-7.6,9.9,-10.3,91.9,-0.2,95.4,0.0
COc1ccc(-c2cc(C(=O)N3CCCC(C(F)(F)F)C3)c3ccccc3n2)cc1OC (stereo not given),0.4*,-3.7,/,/,/,/,104.6,0.0,110.1,0.1
CCc1cccc(C)c1NC(=O)c1ccc(CN2CCc3ccccc3C2)cc1,21.8*,-6.6,16.0,-6.1,0.9,-0.2,116.4,0.4,114.1,0.3
COCCN1C(=O)C(=O)/C(=C(/O)c2ccc3c(c2)OCCO3)C1c1ccc(C(=O)OC)cc1 (stereo not given),0.3,1.8,8.5,1.2,-7.5,1.0,/,/,/,/
COc1cccc(NC(=O)CN(C)C(=O)c2oc3c(ccc4ccccc43)c2C)c1,0.0,9.2,/,/,/,/,/,/,/,/
CCSc1nnc(NC(NC(C)=O)(C(F)(F)F)C(F)(F)F)s1,13.8*,-10.3,-0.1,-5.9,4.7,-3.2,116.8,0.9,130.8,0.6
COc1ccc(-c2cc(C(F)(F)F)n3nc(C(=O)N(C)Cc4ccccc4)cc3n2)cc1OC,1.4*,-7.0,11.2,-1.6,2.0,-4.2,96.1,-0.1,97.5,-0.1
COc1cc(NC(=O)CCC(=O)N2CCN(S(=O)(=O)c3ccc(C)cc3)CC2)cc(OC)c1,/,-4.4,/,/,/,/,/,/,/,/
Clc1ccc(-c2n[nH]c3c2CCC3)cc1Cl,0.6*,8.8,30.4,1.2,-5.9,/,93.7,0.0,103.6,-0.3
CC(C)(C)c1nnc(NC(=O)COc2ccc3c(c2)OCO3)s1,0.0,1.3,/,/,/,-29.1,112.2,0.1,97.5,-0.2
Cc1csc(N=Cc2ccc([N+](=O)[O-])o2)n1,/,1.7,/,/,/,/,/,/,/,/
SMILES,Efflux pump inh,MLLE-PAM2 inh,SUMO HTRF inh,PABP polyA inh,eIF4H FP inh,ALR H2O2 inh,Yeast cmpd fluor,Mdr1 pump inh,CaCdr2 efflux inh,Cdr1 pump inh
CC(NC(=O)c1noc2c1CCCC2)c1ccccc1 (stereo not given),-0.1,-6.8,-2.9,-4.4,-10.5,-2.0,/,/,/,/
Oc1cccc(/C=N/Nc2ncnc3c2ncn3Cc2ccccc2)c1,0.2,-3.4,5.0,7.3,-1.6,70.8,/,/,/,/
N#C/C(=C/c1ccncc1)c1nc2ccccc2s1,0.0,-3.0,5.9,?,?,-11.6,102.5,-0.1,101.7,0.1
COc1cc(-c2ccccc2)[nH]c(=S)n1,0.3,23.7,/,/,/,-2.6,/,/,/,/
Cc1nc2ccccc2n1CCc1nc2c3ccccc3nc(SCC(=O)NCc3ccco3)n2n1,1.2*,-30.0,-18.4,4.7,6.3,-3.5,104.5,-0.3,116.0,0.0
CCOC(=O)N1CCC(N(CCN(C)C)C(=S)Nc2cccc(SC)c2)CC1,0.0,17.2,-18.4,-3.8,5.9,-1.8,/,/,/,/
CCCCCCCCCC[N+](C)(C)CC/C=C1/c2ccccc2Sc2ccc(Cl)cc21,1.8*,7.7,-9.6,13.6,25.3,-0.5,98.2,0.0,116.4,0.0
CCN(CC)C(=O)C(=O)c1cn(CC(=O)N2CCc3ccccc3C2)c2ccccc12,0.1,-9.9,7.5,-18.0,-1.3,43.0,/,/,/,/
Cn1nnnc1Sc1ncnc2scc(-c3ccc([N+](=O)[O-])cc3)c12,-0.1,-15.2,/,/,/,21.1,/,/,/,/
COc1ccc(N2CCN(C(=O)CCc3nnc4ccc(N5CCCC5)nn34)CC2)cc1,0.2,-15.9,15.8,-5.5,1.4,?,/,/,/,/
CCCCNC(=O)C(Cc1ccccc1)NS(=O)(=O)c1ccc2c(c1)c(=O)n(C)c(=O)n2C (stereo not given),1.8*,-1.8,-4.1,5.7,8.6,21.4,100.2,-0.1,86.7,0.0
CCC1CCCCN1CCCNC(=O)CN1C(=O)COc2ccccc21 (stereo not given),0.0,14.2,11.9,-3.7,1.4,-0.5,/,/,/,/
COc1ncccc1-c1cc2nc(NCCCN(C)C)n(C)c(=O)c2s1,/,-5.9,/,/,/,/,/,/,/,/
C=CCn1c(SCc2cc(=O)n3ccsc3n2)nc2ccccc2c1=O,0.5*,14.6,19.7,-13.0,-6.7,-0.6,89.9,0.1,100.1,0.2
